# Measured values as given in PubChem BioAssay.
# A number with no mark means an inactive call. How the calls were made is not given here.
# Tested on: Aerobactin synthetase IucA (Klebsiella pneumoniae, hypervirulent)
# Assay: biochemical IucA inhibition screen of LOPAC library by absorbance (AID 1346212);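 further: 100% = no compound wells and 0% = no enzyme wells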
# Conditions: IucA enzyme assay, absorbance (OD) readout; hits give low values;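 tested at 8 µM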
row,Compound,remaining activity
1,CC(C)Cn1cnc2c(N)nc3ccccc3c21,102%
2,CC#C[C@]1(O)CC[C@H]2[C@@H]3CCC4=CC(=O)CCC4=C3[C@@H](c3ccc(N(C)C)cc3)C[C@@]21C,111%
3,O=C(O)C1(C(=O)O)CCC1.[NH2-].[NH2-].[Pt+2],113%
4,CN1C2CCC1CC(NC(=O)c1nn(C)c3ccccc13)C2 (stereo unspecified),107%
5,COC(=O)c1c(-c2cc(OC)c(OC)c(OC)c2)c2ccnc(OCc3ncccn3)c2c(=O)n1Cc1ccnc(C)c1,101%
6,Oc1ccc(Cn2cc[nH]c2=S)cc1,102%
7,C[C@]12C[C@H](O)[C@H]3[C@@H](CCC4=CC(=O)CC[C@@]43C)[C@@H]1CC[C@@H]2C(=O)CO,110%
8,NC(=O)CNCCC(c1ccccc1)c1ccccc1,118%
9,Cc1ccc([N+](=O)[O-])cc1S(=O)(=O)N(C)C,108%
10,COc1ccc(NC(=O)c2ccc(-c3ccc(-c4noc(C)n4)cc3C)cc2)cc1N1CCN(C)CC1,112%
11,COC(=O)[C@H](NC(=O)c1cc(-c2ccccc2)nc2ccccc12)c1ccccc1,97.3%
12,NC(=O)c1cc[n+](CC2=C(C(=O)O)N3C(=O)[C@@H](NC(=O)[C@@H](c4ccccc4)S(=O)(=O)[O-])[C@H]3SC2)cc1,107%
13,CCCCCCCC/C=C\CCCCCCCC(=O)NCCc1ccc(O)c(O)c1,109%
14,CC[C@H](C)[C@H]1O[C@]2(CC[C@@H]1C)C[C@@H]1C[C@@H](C/C=C(\C)[C@@H](O[C@H]3C[C@H](OC)[C@@H](O[C@H]4C[C@H](OC)[C@@H](O)[C@H](C)O4)[C@H](C)O3)[C@@H](C)/C=C/C=C3\CO[C@@H]4[C@H](O)C(C)=C[C@@H](C(=O)O1)[C@]34O)O2,114%
15,CSc1nc(N)c2ncn([C@@H]3O[C@H](COP(=O)(O)OP(=O)(O)OP(=O)(O)O)[C@H](O)C3O)c2n1 (stereo partly specified),109%
16,CCCc1c(-c2ccc(O)cc2)nn(-c2ccc(O)cc2)c1-c1ccc(O)cc1,102%
17,CCC(=O)c1ccc2c(c1)N(CCCN(C)C)c1ccccc1S2,88.8%
18,CN1C2CCC1CC(OC(=O)c1c[nH]c3ccccc13)C2 (stereo unspecified),97.7%
19,CC(C)C[C@H]1C(=O)N2CCC[C@H]2[C@]2(O)O[C@](NC(=O)[C@@H]3C=C4c5cccc6[nH]c(Br)c(c56)C[C@H]4N(C)C3)(C(C)C)C(=O)N12,108%
20,O=C(NCC1CCCCN1)c1cc(OCC(F)(F)F)ccc1OCC(F)(F)F (stereo unspecified),91.1%
21,CC1(C)CCC2=C(O1)c1ccccc1C(=O)C2=O,113%
